# Screening results (PubChem)
# A selection: hits, their analogues and other compounds. The true share with any hit is near 2.4%.
# D2 PAM-1 = positively modulates the human D2 dopamine receptor allosterically; AID 485347; P14416; potentiation, % at 10 µM; HEK293 T-REx D2, calcium flux, EC20 dopamine potentiation; hit rate 0.34% among 340,000;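 active = potentiation over 3 SD above the plate norm, cut at about 30% in these data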; also: 0% is about no effect
# Target sequence (P14416 whole entry, looked up): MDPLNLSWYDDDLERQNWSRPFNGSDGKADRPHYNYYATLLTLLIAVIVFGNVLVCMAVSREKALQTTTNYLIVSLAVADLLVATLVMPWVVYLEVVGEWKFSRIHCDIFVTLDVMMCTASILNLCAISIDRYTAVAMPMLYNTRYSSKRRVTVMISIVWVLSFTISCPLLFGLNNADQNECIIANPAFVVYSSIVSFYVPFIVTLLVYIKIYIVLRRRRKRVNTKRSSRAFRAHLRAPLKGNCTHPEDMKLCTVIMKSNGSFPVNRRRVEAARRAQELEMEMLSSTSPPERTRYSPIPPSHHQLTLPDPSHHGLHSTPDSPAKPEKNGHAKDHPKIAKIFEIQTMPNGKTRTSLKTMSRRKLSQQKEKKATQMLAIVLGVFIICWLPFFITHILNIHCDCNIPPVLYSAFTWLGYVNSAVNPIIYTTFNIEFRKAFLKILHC
#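 Calcium flux readout, no-wash dye, 1 read/s. Inducible HEK293 Trex D2 line, overnight 30 C. Compound alone 180 s (agonist flags), then EC20 dopamine, another 180 s to score potentiation.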
# D2 ag-1 = agonists of human D2 dopamine receptor; P14416; HEK293 T-REx D2 cells, calcium flux agonist mode; activation, % at 2 µM; hit rate 0.53% among 340,000;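 active = activation over 3 SD above normal in the single-dose calcium agonist read, cut at about 30% in these data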; also: 0% is about no effect
#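 Agonism is scored from calcium flux in a force-coupled, inducible HEK293 cell line expressing D2, read kinetically for 180 s after compound addition against dopamine controls.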
# D2 PAM-2 = human D2 receptor positive allosteric modulation; AID 624464; P14416; potentiation, % (no concentration beside the values); hit rate 0.23% among 360,000; DiscoveRx D2 beta-arrestin cells, luminescence, 90 min; 100% = 57 uM dopamine signal; in the data active = potentiation above about 50%
#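 D2 cells co-treated with compound plus 50 nM dopamine (EC20) for 90 min at 37 deg C to detect potentiation. Beta-arrestin recruitment was read as enzyme-fragment luminescence after 1 h at ambient temperature. Full response was set by 57 uM dopamine.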
# D2 antagonist = antagonists of human D2 dopamine receptor; P14416; hit rate 2% among 340,000; HEK293 TREx D2 cells, calcium flux, dopamine EC80; inhibition, % at 10 µM; in the data active = inhibition above about 30%; inactive = below that, where a call was filed; also: 0% is about no effect
#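 Read-out: kinetic calcium fluorescence (1 cycle/s) in inducible HEK293 T-REx D2 cells after an EC80 dopamine addition that followed 180 s compound preincubation. Loss of the dopamine response indicates antagonism.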
# D2 ag-2 = human D2 receptor agonism in beta-arrestin assay. P14416. DiscoveRx PathHunter D2 beta-arrestin, luminescence, 90 min; 100% = 57 uM dopamine signal. activation, % (test concentration not listed). hit rate 0.084% among 360,000; in the data active = activation above about 40%
#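 DiscoveRx PathHunter D2 beta-arrestin cells (2,100/well) attached overnight, then compound-stimulated 90 min at 37 C in HBSS/10 mM HEPES/0.1% Tween-20 buffer; beta-galactosidase complementation read by luminescence after 1 h at ambient temperature. Dopamine 57 uM final (EC100) as control.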
# An asterisk follows results filed as active; . = no result shown.
SMILES,D2 PAM-1,D2 ag-1,D2 PAM-2,D2 antagonist,D2 ag-2
Cc1onc(-c2ccccc2Cl)c1C(=O)NCCCN1CCOCC1,7,1,-1,15,-1
CN(CCC(=O)Nc1ccc(Cl)cc1)Cc1ccccc1,-26,-1,-28,45*,-10
O=c1cc(-c2ccccc2)n2c(SCc3ccc(Br)cc3)nnc2[nH]1,6,0,.,.,.
Cc1cc(C)cc(NC(=O)C2CCN(S(=O)(=O)c3ccc4[nH]c(=O)ccc4c3)CC2)c1,-16,0,-9,31*,2
O=C(O)C1CC=CCC1C(=O)NCCCCc1ccccc1 (centres undefined),0,0,-1,34*,1
CCSC1=N/C(=C\c2ccc(OC)cc2)C(=O)N1,12,0,-24,1,-2
Cc1ccc(S(=O)(=O)NCCC(=O)N2CCN(S(=O)(=O)c3ccccc3)CC2)cc1C,-9,0,-3,18,-9
N#Cc1ccc(CN2CCN(C(=O)c3cc(C4CC4)nn3-c3ccccc3)CC2)cc1,-10,-1,-26,-15,-3
Cc1ccc(C(=O)N2CCN(c3cccc(Cl)c3)CC2)cc1-n1c(C)nc2cccnc21,2,.,.,.,.
Cc1ccc(Nc2cc(-c3ccccc3)nc3ncnn23)cc1,-1,0,-8,33*,-3
O=C(Nc1nc2c(s1)CN(Cc1ccccc1)CC2)C1CCC1,-2,2,-7,51*,-1
Cc1c(Cl)cccc1NC(=O)C(C)N(c1ccccc1)S(C)(=O)=O (centres undefined),-12,0,.,.,.
C[N+](C)(C)CCN(Cc1ccc(Cl)cc1)c1ccccn1,6,0,-4,9,-1
CCCCN1C(=O)C(CC(=O)NCCN2CCOCC2)CC(C(=O)N(C)C)=C1C (centres undefined),.,.,.,.,-2
Cc1ccc(C(=O)NCCc2nnc3ccc(SCC(=O)Nc4c(C)cc(C)cc4C)nn23)cc1,-1,0,-16,-6,-8
CN1CCN(c2ccccc2NC(=O)COc2ccccc2)CC1,-4,0,-12,-22,0
COCC(C)n1c(C)cc(C(=O)COC(=O)/C=C/c2cccc(F)c2)c1C (centres undefined),53*,0,-3,4,2
CSc1nc(N2CCN(Cc3ccc4c(c3)OCO4)CC2)c2ccccc2n1,-21,0,-10,38*,1
CCN1CCN(CCCN(Cc2ccco2)C(=S)Nc2cc(Cl)ccc2C)CC1,-19,-2,-14,42*,-9
CC(NCC(O)c1ccc([N+](=O)[O-])cc1)C12CC3CC(CC(C3)C1)C2 (centres undefined),20,0,-7,38*,-7
CN(CC(=O)Nc1ccc(F)cc1)C(=O)COc1ncnc2ccccc12,-6,0,2,3,-2
CC(=O)Nc1ccc(C2=NNC(=Nc3cccc(S(=O)(=O)N(C)C)c3)SC2)cc1,6,-1,0,6,7
Cc1cc(/C=C2\SC(=Nc3ccc(F)cc3)NC2=O)c(C)n1-c1ccc(S(N)(=O)=O)cc1,0,2,-6,38*,-2
Nc1ccc(C(=O)N2CCN(S(=O)(=O)c3ccc(Br)cc3)CC2)cc1[N+](=O)[O-],2,1,16,35*,1
Cc1ccc(NC(=O)Cn2nnc(-c3ccccc3)n2)c(C)c1,-5,0,.,.,.
SMILES,D2 PAM-1,D2 ag-1,D2 PAM-2,D2 antagonist,D2 ag-2
CCn1cnc2sc(C(=O)N(Cc3ccc(N(C)C)cc3)Cc3ccco3)c(C)c2c1=O,2,1,5,32*,1
Cc1cccc(NC(=S)NC2CC3CCC(C2)N3Cc2ccco2)c1 (centres undefined),-20,0,-28,39*,0
Cc1cccc(C)c1OCc1nc2c3cnn(-c4cccc(F)c4)c3ncn2n1,10,0,.,.,.
COc1cc(O)cc2cc3c(c(O)c12)C(=O)CC(C)(O)O3 (centres undefined),6,0,20,37*,4
O=C(NCCN1CCC(Cc2ccccc2)CC1)C1CCCN(S(=O)(=O)c2cnc[nH]2)C1 (centres undefined),-12,14,-5,-23,-4
COc1nc(OC)nc(N2CCCCCC2)n1,4,-1,-4,33*,0
Cc1nc2ccc(Cl)cc2nc(C)/c1=N\O,8,1,83*,-11,13
COC(=O)C(Cc1ccccc1)NC(=O)CCC(=O)NC(C)CCc1ccccc1 (centres undefined),-6,0,-2,0,-2
Cc1ccc(S(=O)(=O)N2CCC3(CC2)OCCN3S(=O)(=O)c2cccs2)cc1,.,.,-2,.,-1
COc1ccccc1C(=O)NC(=S)Nc1cccnc1Cl,-6,0,0,1,-1
CN(c1cccc(NS(=O)(=O)c2cccs2)c1)S(C)(=O)=O,30*,0,-3,17,3
C[C@@H]1CN([C@@H](C)CO)C(=O)CCCn2nncc2CO[C@@H]1CN(C)S(=O)(=O)c1ccc2ccccc2c1,.,.,-2,.,-1
CCCn1c(N)c(C(=O)CSc2nnc(-c3cccs3)n2C2CC2)c(=O)[nH]c1=O,.,.,20,.,48*
O=C(CCN1CCOCC1)NNC(=O)c1ccc(Cl)c([N+](=O)[O-])c1,.,.,-2,.,-3
COc1ccc(N2CCN(C(=O)c3ccc(NS(=O)(=O)c4cccc(F)c4)cc3)CC2)cc1,34*,0,3,3,0
COc1ccc(-c2cn3nc(N4CCCC(C(=O)NCc5ccc(Cl)cc5)C4)sc3n2)cc1 (centres undefined),8,.,.,.,.
Cc1ccc(C2C(C#N)=C(N)Oc3cc(N)ccc32)cc1 (centres undefined),0,0,0,10,0
Cc1ccc(-c2c3c(nc4sc(C(N)=O)c(N)c24)CCCC3)o1,-13,31*,-5,-7,0
CCCN(CC(=O)Nc1ccccc1C)C(=O)c1ccc(S(=O)(=O)N2CCCCC2)cc1,-8,-1,-30,5,-2
COc1ccccc1-n1c(SCC(=O)N2CCOCC2)nc2cccnc21,-5,0,-3,60*,-4
O=C1NC(=O)C(Nc2cccc3ccccc23)S1 (centres undefined),4,-1,63*,6,3
COc1ccc(-c2cc3c(=O)n(CC(=O)NCCCN4CCC(Cc5ccccc5)CC4)ncn3n2)cc1,-26,0,-56,89*,-5
Cc1ccc(NC(=O)NC(=O)N(C(C)C)S(=O)(=O)c2ccc(C)cc2)cc1,-10,7,-8,44*,8
CCOCCCNC(=O)C(c1ccc(Cl)cc1)N(Cc1ccc2c(c1)OCO2)C(=O)c1ccc(NC(C)=O)cc1 (centres undefined),10,0,.,.,.
